Akt phos inh: blocks phosphorylation of Akt; 0.32% of 360,000 active; Neuro2A IGF-stimulated pAkt S473 HTRF, 20 min; hits give low values; activity change, % for hits at 50 µM; in the data active = activity change below about -80%; inconclusive = mostly about -51% to -80%
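Neuro2A cells in DMEM with 0.5% FBS, overnight at 37 deg C, given compound at single 50 µM final, then IGF (6 nM final) for 20 min at 37 deg C. Lysed; phospho-Akt Ser473 by HTRF after 24 h, 665/615 ratio.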
TrxR1 inh: rat TrxR1 inhibition; 1% of 390,000 active; recombinant rTrxR1, NADPH fluorescence consumption, selenite substrate; AID 588453; Potency, µM (series often up to 114 µM), actives largely listed as inhibitors; O89049; also: nearly all actives have a fitted effect of over 65% in size
Target sequence (O89049 whole entry, looked up): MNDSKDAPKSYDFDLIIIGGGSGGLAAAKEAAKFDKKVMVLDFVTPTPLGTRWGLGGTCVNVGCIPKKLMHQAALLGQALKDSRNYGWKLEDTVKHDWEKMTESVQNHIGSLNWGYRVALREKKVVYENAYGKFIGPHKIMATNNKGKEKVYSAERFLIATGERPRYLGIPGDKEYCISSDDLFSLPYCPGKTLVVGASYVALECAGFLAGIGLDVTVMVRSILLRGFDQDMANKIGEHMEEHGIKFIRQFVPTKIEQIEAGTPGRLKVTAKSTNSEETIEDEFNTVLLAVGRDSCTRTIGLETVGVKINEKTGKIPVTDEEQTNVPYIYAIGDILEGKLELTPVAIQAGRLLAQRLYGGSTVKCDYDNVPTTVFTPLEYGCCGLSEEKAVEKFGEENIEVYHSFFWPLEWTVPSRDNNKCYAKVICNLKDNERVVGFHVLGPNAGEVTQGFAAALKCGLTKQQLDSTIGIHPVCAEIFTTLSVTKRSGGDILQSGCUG
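Rat TrxR1 (90 nM in the dispensed reagent) was pre-reduced with 400 uM NADPH for 5 min at room temperature, then incubated with compound for 15 min. After 400 uM selenite was added, NADPH fluorescence (Ex 340/Em 450 nm) was followed for 8 min.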
A-T KAP1 phos: candidate therapy for ataxia-telangiectasia; AID 485349; 0.19% of 320,000 active; Potency, µM (series often up to 57.5 µM), actives largely listed as activators; F2112 A-T fibroblasts, KAP-1 phosphorylation AlphaLISA; neocarzinostatin DNA damage 30 min before lysis; also: nearly all actives have a fitted effect of over 45% in size
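hTERT-immortalized A-T patient fibroblasts (F2112), 500 cells/well in OPTI-MEM, 1% FBS, got compounds for 60 min, then NCS for 30 min at 37C. Lysates were then assayed for phospho-KAP-1 by AlphaLISA (anti-pKAP1 donor, anti-KAP1 acceptor beads), 6 hr at 25C.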
TrxR1 substrate: is turned over as a substrate by rat TrxR1. 0.01% of 390,000 active. Potency, µM (doses to about 114 µM). AID 588456. purified TrxR1 substrate turnover, NADPH consumption readout. O89049; also: nearly all actives have a fitted effect of over 50% in size
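Rat TrxR1, dispensed at 90 nM, was prereduced with 400 uM NADPH (final) for 5 min at ~22 deg C, then incubated with compound 15 min before 400 uM selenite. A first-read NADPH fluorescence drop versus no-compound background flagged substrates.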
Pin1 inh: blocks the human prolyl isomerase Pin1 | Q13526 | Pin1 FP peptide displacement, HiFluor488, 10 min | Potency, µM (doses to about 115 µM), actives largely listed as inhibitors | 0.009% of 390,000 active | AID 504891; active = well fitted inhibition curve with a large enough effect in the polarisation, with a control signal flat, not every such curve was filed as active; inconclusive = small, poorly fitted or top-dose-only effect, or effect the other way, or a change in a side signal; inactive = no such curve, though single readings can be large or run the other way; the % refers to the polarisation
Target sequence (Q13526 whole entry, looked up): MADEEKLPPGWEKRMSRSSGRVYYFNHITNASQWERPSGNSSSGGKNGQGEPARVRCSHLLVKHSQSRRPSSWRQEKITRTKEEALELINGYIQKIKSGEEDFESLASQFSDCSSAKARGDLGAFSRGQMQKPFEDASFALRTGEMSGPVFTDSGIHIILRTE
N370S GC mod: N370S glucocerebrosidase modulation, Gaucher chaperone candidate; P04062; N370S GC spleen homogenate, 4MU-glucoside fluorescence; Potency, µM (top dose mostly 59.4 µM), actives largely listed as inhibitors; 0.092% of 330,000 active; AID 2101
Hits are given with their value; 0 = inactive; ? = inconclusive; - = no result shown. Sampled rows, rich in hits. Any-hit rate of the full collection: about 1.4%. Unless noted, calls follow the shape of the dose curve; as a rule, active = well fitted curve in the direction sought with a large enough effect; inconclusive = small, poorly fitted or top-dose-only effect, or another doubt; inactive = no such curve, though single readings can be large; an effect the other way counts as inactive or inconclusive.

SMILES	Akt phos inh	TrxR1 inh	A-T KAP1 phos	TrxR1 substrate	Pin1 inh	N370S GC mod
Cc1c(CCC(=O)NCCCCCC(=O)O)c(=O)oc2cc3occ(-c4ccccc4)c3cc12	0	0	8.91µM	0	0	0
O=C1/C(=C/c2cccnc2)SC(=S)N1N1CCOCC1	0	?	0	0	0	0
O=C(Cc1ccc([N+](=O)[O-])cc1)N/N=C/c1ccc([N+](=O)[O-])o1	0	14µM	0	0	0	0
CSc1nc(SCCO)c2sc3nc(-c4ccco4)c4c(c3c2n1)CC(C)(C)OC4	0	56µM	0	0	?	0
Cc1cccc(NC(=O)CCCN2C(=O)c3ccccc3C2=O)n1	-111.4%	0	0	0	0	0
O=S(=O)(c1ccc(Oc2ccc(S(=O)(=O)N(CCO)CCO)cc2)cc1)N(CCO)CCO	0	0	0	0	0	0
Cn1ccsc1=NC(=O)c1ccc(S(C)(=O)=O)c([N+](=O)[O-])c1	0	56µM	0	0	0	0
O=C(CCl)N=c1sccn1Cc1cccc2ccccc12	0	?	0	0	0	0
O=S1(=O)CCOC[C@H](c2ccccc2)N1Cc1ccc(Cl)cc1Cl	-	0	-	0	-	-
COc1ccc(C(=O)N/C(=C/c2cccs2)c2nc3ccccc3[nH]2)cc1OC	0	0	0	0	0	0
CCCn1c(CN2CCN(C(=O)c3ccco3)CC2)nc2cc(S(=O)(=O)N(C)C)ccc21	0	20µM	0	0	0	0
C=CS(=O)(=O)c1c2cc(OC)ccc2nc2ccc(OC)cc12	0	1.26µM	-	0	?	-
COC(=O)C(NC(=O)COc1ccccc1)(Nc1nc2c(s1)CCCC2)C(F)(F)F (stereo not given)	0	31.6µM	0	0	0	0
CCn1c(CN2CCN(c3ccc(OC)cc3)CC2)nc2cc(S(=O)(=O)N(C)C)ccc21	0	0	0	0	0	0
OCC[N+]1(CCc2ccccc2)CCOCC1	-	0	-	0	-	-
CC(=O)c1cccc(NC(=S)NC(=O)c2cccc(Cl)c2)c1	0	?	0	0	0	0
COc1ccc(C2=CC3=C(Br)C(=O)C(C)(OC(=O)c4cccs4)C(=O)C3=CO2)cc1 (stereo not given)	0	50µM	-	0	?	0
O=C(NC1CC1)c1ccc2nc(-c3ccco3)c(-c3ccco3)nc2c1	-	2.51µM	-	0	-	-
Nc1c(C(=O)Nc2ccccc2Br)sc2nc(-c3cccs3)ccc12	-	0	-	0	0	-
CC(=O)c1cccc(OCC(O)CNCC2COc3ccccc3O2)c1 (stereo not given)	0	0	50µM	0	0	?
Cc1c(C(=O)N(Cc2ccccc2F)C2CCS(=O)(=O)C2)oc2ccccc12 (stereo not given)	-	0	-	0	0	-
COc1ccc(C(=O)Nc2cccc(/C=C/c3nc4ccccc4c(=O)[nH]3)c2)cc1	0	0	20µM	0	0	0
Cc1cccc(NC(=O)C2CCCN(C(=O)Nc3ccccc3)C2)c1C (stereo not given)	-110%	0	0	0	0	0
Cc1ccc2nc(NCc3ccccc3Cl)c3nnnn3c2c1	-	0	-	0	0	-
CCCCSc1nc(NCc2ccco2)c2c3c(sc2n1)COC(C)(C)C3	0	0	0	0	0	?
SMILES	Akt phos inh	TrxR1 inh	A-T KAP1 phos	TrxR1 substrate	Pin1 inh	N370S GC mod
O=c1c(O)c(-c2ccc(O)cc2O)oc2cc(O)cc(O)c12	-	7.1µM	0	0	-	0
CCn1c2c(c3cc(OCC(C)C)ccc31)CCCC2=O	0	0	32µM	0	0	0
CCN1C(C(=O)c2ccccc2)=C(OC(=O)COc2ccc(C)cc2)c2ccccc2S1(=O)=O	-	20µM	-	0	0	-
COc1ccc(-n2c(SCc3ccccc3F)nc3c([nH]c4ccccc43)c2=O)cc1OC	-	0	-	0	0	-
O=C(Nc1ccc(Cl)cc1Cl)[C@@H]1CC=C[C@@H]2CCN(Cc3ccccc3)C(=O)[C@@H]21	-	0	-	0	-	-
N#Cc1c(-c2cccc(Cl)c2)[nH]c(=S)[nH]c1=O	0	0	0	0	0	0
Cc1oc2c(c(C)cc3oc(=O)c(CC(=O)NCCC(=O)O)c(C)c32)c1C	0	0	0	0	0	0
CC(C)CC(NC(=O)C(COC(C)(C)C)NC(=O)C(Cc1ccc(O)cc1)NC(=O)C(CO)NC(=O)C(Cc1c[nH]c2ccccc12)NC(=O)C(Cc1cnc[nH]1)NC(=O)C1CCC(=O)N1)C(=O)NC(CCCN=C(N)N)C(=O)N1CCCC1C(=O)NNC(N)=O (stereo not given)	-	-	-	-	-	0
Cc1cccnc1NC(=S)NC(=O)c1cncc(Br)c1	0	32µM	0	0	0	0
C#CCOCCOCCOCCNc1nc(N2CCN(C(=O)Cn3cc(CCCCN)nn3)CC2)nc(N2CCN(C(=O)[C@H]([C@@H](C)CC)n3cc(CCCN=C(N)N)nn3)CC2)n1	0	0	0	0	0	0
CC(C)[C@H]1COCCS(=O)(=O)N1Cc1cccc([N+](=O)[O-])c1	-	0	-	0	-	-
O=S(=O)(Nc1cc2nc3ccccc3nc2n1Cc1ccccc1)c1ccc(Cl)cc1	0	0	25µM	?	?	0
Cc1ccc(/C=C/C(=O)Nc2nccs2)o1	0	44.7µM	0	0	0	0
Cn1nnnc1SC1CC(=O)N(c2ccccc2)C1=O (stereo not given)	0	18µM	0	0	0	0
CCN(CC)C(=O)c1c(NC(=O)c2ccccc2)sc(C)c1C	0	0	0	0	0	0
Cc1ccc(CNC(=O)[C@H](C)[C@H]2C[C@]2(C)[C@H](NC(=O)OCc2ccccc2)c2ccccc2)o1	0	56.2µM	0	0	0	0
Cc1ccc(CN(CC2CCCO2)C(=O)CN2C(=O)C(C(C)C)Oc3ccccc32)o1 (stereo not given)	0	10µM	0	0	0	0
CCc1ccc2oc(C(=O)NCC(c3ccc(Cl)cc3)N3CCOCC3)c(C)c2c1 (stereo not given)	-	0	-	0	0	-
O=C(COC(=O)c1ccc(Cl)c([N+](=O)[O-])c1)NC1CCCC1	0	0	0	0	0	0
Cc1ccc(-c2nc3ccccc3n2C)o1	0	22µM	-	0	0	0
CC1CCN(c2oc(-c3ccc(COc4ccccc4)o3)nc2C#N)CC1	-	0	-	0	0	-
CC(c1ccccc1)C1CC(=O)N(CC(=O)O)C1=O (stereo not given)	0	0	0	0	0	0
C[C@@H]1[C@H](c2ccccc2)OCCS(=O)(=O)N1Cc1cccc(Cl)c1	-	0	-	0	-	-
N#CCc1ccc(NC(=O)/C=C/c2ccc([N+](=O)[O-])o2)cc1	0	15.8µM	?	0	0	0
CCCSc1nc(NCc2ccco2)c2c3c(sc2n1)COC(C)(C)C3	0	44.7µM	0	0	?	0
SMILES	Akt phos inh	TrxR1 inh	A-T KAP1 phos	TrxR1 substrate	Pin1 inh	N370S GC mod
CCC(=O)NC(c1cccc(C)c1)c1cc(Cl)c2cccnc2c1O (stereo not given)	-	-	-	-	0	-
COc1cc2nc(CC(O)c3nc4cc(OC)c(OC)cc4[nH]3)[nH]c2cc1OC (stereo not given)	-	0	-	0	-	-
COP(=O)(OC)c1ccc(NCc2cc(O)ccc2O)cc1	0	79µM	-	0	?	-
COc1cccc(Cn2ncc3c4sc(SC)cc4n(C)c3c2=O)c1	-	-	-	-	0	-
O=C(/C=C/c1ccco1)Nc1ccc(N2CCCC2)cc1	0	32µM	0	0	0	0
CCN(CC)Cc1c(NC(=O)c2ccccc2)sc(C)c1C	0	7.08µM	0	0	?	0
Cc1ccccc1-c1ccc(C(=O)NCc2ccccc2)o1	0	0	0	0	?	0

Assay outcomes: PubChem, National Center for Advancing Translational Sciences (NCATS)
